Results reported in PubChem BioAssay (Tox21).
Results filed as inconclusive are left out. The source made the active and inactive calls. Unless noted, calls come from the whole dose curve; as a rule, active = well fitted curve in the direction sought with a large enough effect in the repeat runs; inconclusive = weak or mixed curves; inactive = no such curve, though single readings can be large; an effect the other way counts as inactive or inconclusive.

Legend:
[1] = qHTS assay for small molecule agonists of the p53 signaling pathway (AID 651631; calls by dose curve; note: nearly all actives have a fitted effect of over 15% in size)
How it was run: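 We treat p53RE-bla HCT-116 cells with compounds for 16 h at 37 °C, add LiveBLAzer B/G FRET substrate for 2 h at room temperature, and measure fluorescence intensity.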

[2] = qHTS assay for small molecules that induce genotoxicity in human embryonic kidney cells expressing luciferase-tagged ATAD5 (AID 651632); note: nearly all actives have a fitted effect of over 15% in size
How it was run: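 Luminescent reporter readout, HEK293T ATAD5-luc line: 16 hr drug exposure (37C, 5% CO2) followed by Amplite, 30 min RT.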

[3] = qHTS assay for small molecule agonists of the p53 signaling pathway - cell viability (AID 651633; calls by dose curve;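 note: p53RE-bla HCT reporter cells with a stable beta-lactamase p53 reporter; series mostly up to about 83 µM; nearly all actives have a fitted effect of over 30% in size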)
How it was run: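 p53RE-bla cells, seeded at 4,000 per well and rested 5 h at 37 C/5% CO2, received compounds in DMSO for 16 h at 37 C. CellTiter-Glo was then added, and luminescence was read after 30 min at room temperature to gauge cytotoxicity.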

[4] = qHTS assay for small molecules that induce genotoxicity in human embryonic kidney cells expressing luciferase-tagged ATAD5 - cell viability (AID 651634; calls by dose curve; note: nearly all actives have a fitted effect of over 25% in size)
How it was run: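 Viability read: CellTiter-Fluor fluorescence, 30 min at 37C. Cells: HEK293T, luciferase-tagged ATAD5. Exposure: 15.5 hr, 37C, 5% CO2, compound or DMSO vehicle.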

[5] = qHTS assay for small molecule disruptors of the mitochondrial membrane potential - cell viability (AID 720634; calls by dose curve;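 note: human HepG2 liver cancer cells; series mostly up to about 83 µM; nearly all actives have a fitted effect of over 20% in size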)
How it was run: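 HepG2, 1 hr compound, 37 C. ATP luminescence via CellTiter-Glo, 30 min RT, same well as m-MPI.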

[6] = qHTS assay for small molecule disruptors of the mitochondrial membrane potential (AID 720635)
How it was run: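 HepG2 cells (2,000/well) attached overnight at 37C, then took compound for 1 hr at 37C, 5% CO2. Mito-MPS dye was added for 30 min; fluorescence was read at 490/535 nm (monomers) and 540/590 nm (aggregates).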

[7] = qHTS assay to test for compound auto fluorescence at 535 nm (green) in HepG2 cells (AID 720675)
[8] = qHTS assay to test for compound auto fluorescence at 460 nm (blue) in HEK293 cells (AID 720678)
How it was run: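 Triamterene serves as the blue fluorophore standard. Compound signal at 405/460 nm is read in HEK293 wells (2,000 cells, 10% dialyzed FBS) after overnight treatment at 37C.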

[9] = qHTS assay to test for compound auto fluorescence at 590 nm (red) in HEK293 cells (AID 720679)
How it was run: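 We plated HEK293 cells in 10% dialyzed FBS medium, let them adhere for 4-5 hr, then added 23 nL compound. Overnight at 37C and 5% CO2 preceded fluorescence measurement at 540/590nm.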

[10] = qHTS assay to test for compound auto fluorescence at 535 nm (green) in HEK293 cells (AID 720680)
[11] = qHTS assay to test for compound auto fluorescence at 460 nm (blue) in HEK293 cell free culture (AID 720681)
How it was run: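 Test compounds were pinned into cell-free culture medium (DMEM with 10% FBS) and fluorescence was read directly at Ex/Em 405/460 nm. Signals were expressed as fluorescence equivalents of triamterene, with DMSO vehicle as control.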

[12] = qHTS assay to test for compound auto fluorescence at 535 nm (green) in HEK293 cell free culture (AID 720682)
How it was run: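 Green-channel intensity (Ex/Em 485/535 nm) was recorded from compound-treated wells containing only DMEM with 10% FBS. Fluorescein provided the equivalency standard.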

[13] = qHTS assay to test for compound auto fluorescence at 590 nm (red) in HEK293 cell free culture (AID 720683)
How it was run: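 Tox21 10K library compounds were pinned into cell-free DMEM with 10% FBS and fluorescence was read at excitation 540 nm. Activity is expressed as Rose Bengal sodium equivalency.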

[14] = qHTS assay to test for compound auto fluorescence at 590 nm (red) in HepG2 cell free culture (AID 720684)
How it was run: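 Red fluorescence (540 nm excitation, 590 nm emission) was measured after compound transfer into cell-free MEM supplemented with 10% FBS. Values are equivalencies against Rose Bengal sodium.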

[15] = qHTS assay to test for compound auto fluorescence at 460 nm (blue) in HepG2 cell free culture (AID 720685)
How it was run: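 Compound (23 nL) or DMSO pinned into cell-free MEM with 10% FBS; blue fluorescence read at 405/460 nm excitation/emission, expressed as auto-fluorescence equivalency to triamterene.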

[16] = qHTS assay to test for compound auto fluorescence at 535 nm (green) in HepG2 cell free culture (AID 720686)
[17] = qHTS assay to test for compound auto fluorescence at 460 nm (blue) in HepG2 cells (AID 720687)
How it was run: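 Cells (2,000/well in MEM with 10% FBS) attached overnight at 37 C, then were exposed to compound or DMSO for 1 hr at 37 C, 5% CO2. Fluorescence read at Ex/Em 405/460 nm, expressed as triamterene-equivalent signal.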

[18] = target: Glucocorticoid receptor (Homo sapiens) (UniProt P04150); assay: qHTS assay to identify small molecule antagonists of the glucocorticoid receptor (GR) signaling pathway (AID 720692; active = well fitted inhibition curve with a large enough effect in the signal ratio in the repeat runs, not every such curve was filed as active; the % refers to the signal ratio)
How it was run: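 Inhibition of glucocorticoid signalling is measured in HeLa cells with a GRE-controlled beta-lactamase reporter; cells are co-treated with compound and 5 nM dexamethasone (final) for 18 h before FRET substrate readout.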

Measured: Potency

Glucocorticoid receptor (Homo sapiens), sequence (P04150 whole entry, looked up): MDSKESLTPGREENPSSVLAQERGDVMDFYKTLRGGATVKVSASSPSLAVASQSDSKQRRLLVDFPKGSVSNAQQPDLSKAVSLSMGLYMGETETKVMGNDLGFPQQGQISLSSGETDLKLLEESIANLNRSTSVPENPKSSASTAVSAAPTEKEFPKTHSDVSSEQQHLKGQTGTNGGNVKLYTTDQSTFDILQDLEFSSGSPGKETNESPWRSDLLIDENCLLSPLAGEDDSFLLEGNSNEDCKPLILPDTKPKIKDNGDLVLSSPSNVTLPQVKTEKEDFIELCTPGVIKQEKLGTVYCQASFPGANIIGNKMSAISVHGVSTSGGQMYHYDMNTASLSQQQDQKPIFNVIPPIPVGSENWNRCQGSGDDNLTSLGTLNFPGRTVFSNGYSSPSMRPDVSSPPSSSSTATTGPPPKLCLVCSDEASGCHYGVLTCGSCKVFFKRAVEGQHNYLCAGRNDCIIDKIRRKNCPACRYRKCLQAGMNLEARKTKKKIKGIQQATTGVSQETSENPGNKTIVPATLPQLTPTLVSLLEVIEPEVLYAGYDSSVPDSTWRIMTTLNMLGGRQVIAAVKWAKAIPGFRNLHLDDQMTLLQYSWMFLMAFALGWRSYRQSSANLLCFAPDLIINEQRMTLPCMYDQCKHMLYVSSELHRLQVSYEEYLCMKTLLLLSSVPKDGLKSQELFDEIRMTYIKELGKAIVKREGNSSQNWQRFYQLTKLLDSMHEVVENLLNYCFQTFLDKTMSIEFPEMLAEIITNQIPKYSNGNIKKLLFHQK

NC(=O)NO
inactive: all assays above

NC(=O)OCC(COC(N)=O)c1ccccc1
not listed: [7]
inactive: all other assays above

C=C(C)OC(C)=O
inactive: all assays above

CCN1CCCC1=O
inactive: all assays above

CCCCCCCCCCCCCC(=O)OC(C)C
inactive: all assays above

CC(C)=CCC/C(C)=C/CO
not listed: [6]
inactive: all other assays above

CCc1cc(C(N)=S)ccn1
not listed: [2] | [7]
inactive: all other assays above

Cc1cnc(NC(=O)C2=C(O)c3ccccc3S(=O)(=O)N2C)s1
not listed: [4] | [6]
inactive: all other assays above
